Inconclusive results are not listed. The source made the active and inactive calls. Rule for the calls: active = hit-call score of the fitted dose curve at least 0.9, where 1 is the maximum; inconclusive = response in the unintended direction; inactive = score below 0.9.

The test system of the assay is rainbow trout Peroxisome Proliferator-activated Receptor gamma (PPARg), gene 110528708. The assay can be described thus: ATG_rtPPARg_EcoTox2: Attagene TRANS-FACTORIAL EcoTox-2 HepG2 Assay for rainbow trout Peroxisome Proliferator-activated Receptor gamma (PPARg). How it is done:
ATG_EcoTox2 is a cell-based, multiplexed assay created by modifying the existing Attagene TRANS-FACTORIAL system to include a panel of nuclear receptors from some or all the following species: human (Homo sapiens), african clawed frog (Xenopus laevis), rainbow trout (Oncorhynchus mykiss), japanese medaka (Oryzias latipes), and zebrafish (Danio rerio). The ECOTOX2-FACTORIAL format uses HepG2, a human liver cell line, with measurements taken at 24 hours after chemical dosing in a 24-well plate. ATG_rtPPARg_EcoTox2 is one of 29 assay components calculated in the ATG_EcoTox2 assay. It is designed to make measurements of mRNA induction, a form of inducible reporter, as detected with fluorescence intensity signals by Reverse transcription polymerase chain reaction (RT-PCR) and Capillary electrophoresis technology.The assay endpoint ATG_rtPPARg_EcoTox2 was analyzed in the positive analysis fitting direction relative to DMSO as the negative control and baseline of activity. Using a type of inducible reporter, measures of mRNA for gain-of-signal activity can be used to understand the reporter gene at the transcription factor-level as they relate to the gene PPARg. Furthermore, this assay endpoint can be referred to as a primary readout, because this assay has produced multiple assay endpoints where this one serves a reporter gene function. […]
Human liver HepG2 cells are transiently transfected with multiple reporter transcription units (MRTUs) in 6-well plates using FuGene 6 reagent (Roche; 3 ml FuGene/1 mg DNA). […] A major difference between the CIS and TRANS system is that in CIS activities of endogenous TFs are measured, whereas the TRANS assay evaluates changes in activities of exogenous, chimeric NR-Gal4 proteins. […] The fragments were purified using Qiaquick PCR columns (Qiagen), analyzed on an ABI 3130xL genetic analyzer (Applied Biosystems) with peak positions identified by using a set of X-rhodamine (ROX)-labeled MapMarker1000 molecular weight standards (BioVentures). […]
As for `O=C(O)C(F)(F)C(F)(F)C(F)(F)C(F)(F)C(F)(F)C(F)(F)C(F)(F)F`, the result was inactive. Under `CCCCOCN(C(=O)CCl)c1c(CC)cccc1CC` stands “inactive”. Turning to `O=S(=O)(O)C(F)(F)C(F)(F)C(F)(F)C(F)(F)C(F)(F)C(F)(F)F`, the outcome was inactive.

The record behind these values is PubChem BioAssay AID2284352 (EPA ToxCast).
